KB-3-1 tox: kills parental KB-3-1 adenocarcinoma cells; 400,000 tested, 1.4% active; KB-3-1 viability, CellTiter-Glo ATP luminescence, 72 h; Potency, µM (top dose mostly 46.1 µM), most hits filed as cytotoxic; also: % is scaled to controls: 0 for no effect and ±100 for the full control effect; nearly all actives have a fitted effect of over 60% in size
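72 h, 37 °C compound treatment of KB-3-1 parental cells; CellTiter-Glo added, 10 min, luminescence read. Data corrected against DMSO-only plates and normalized before curve fitting.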
HepG2 tox: HepG2 cytotoxicity, counter-screen for TGF-b inhibitors. AID 588856. Potency, µM (highest dose often 46.1 µM), inactives show at the top dose activity change, negative = cytotoxicity, actives largely listed as cytotoxic. HepG2 CAGA-GFP viability, ATP luminescence, 18 h. 410,000 tested, 0.76% active
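HepG2 CAGA-GFP cells (1000/well, DMEM with 1% FBS) received compound, then TGF-beta at 500 pg/mL final, and were incubated 18 hours at 37 degrees C. Viability was read by CellTiter-Glo luminescence. Media-only wells were set as complete cell-killing and DMSO as no toxicity.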
KB-V1 cytotox: KB-V1 MDR subline cytotoxicity. Potency, µM (top dose mostly 46.1 µM), most hits filed as cytotoxic. AID 1347076. 400,000 tested, 3.4% active. KB-V1 MDR cells viability, CellTiter-Glo, 72 h; also: % is scaled to controls: 0 for no effect and ±100 for the full control effect; nearly all actives have a fitted effect of over 60% in size
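Potencies derive from concentration-effect curves fitted to normalized luminescence (CellTiter-Glo) of KB-V1 cells treated for 72 h at 37 degrees C in phenol-red-free DMEM containing 10% FBS.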
HT1080-NT tox: kills 2HG-producing HT-1080-NT fibrosarcoma cells; Potency, µM (doses to about 46.1 µM), inactives show top-dose activity, negative = less viability, hits mostly cytotoxic; 360,000 tested, 1.6% active; AID 686970; HT-1080-NT fibrosarcoma viability, CellTiter-Glo ATP luminescence, 48 h;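 also: NT is the 2HG producing partner of a matched IDH1 knockdown line; 0% = DMSO-treated cells and -100% = media-only wells without cells; nearly all actives have a fitted effect of over 55% in size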
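Toxicity toward the 2HG-producing NT line was scored as %Activity, normalised to DMSO and no-cell wells, from CellTiter-Glo luminescence after 48 hours' treatment.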
HT1080 IDH1KD tx: HT-1080 IDH1 knockdown cell toxicity (counter line); HT-1080 IDH1 knockdown viability, ATP luminescence, 48 h; Potency, µM (titrated, usually from 46.1 µM), for inactives: top-dose activity, negative = toxicity, usual class: cytotoxic; 360,000 tested, 2% active; AID 686971;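 also: 0% = DMSO wells and -100% = cell-free medium wells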
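Using the IDH1-knockdown HT-1080 line run in the same batch and compound series as the NT line, viability after 48 h at 37 °C was determined by CellTiter-Glo luminescence and expressed as % activity.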
TGFb SMAD3 inh: TGF-b pathway inhibition. AID 588855. 410,000 tested, 1.2% active. HepG2 CAGA-GFP TGF-b/SMAD3 reporter, GFP fluorescence, 18 h; TGF-beta stimulated, 500 pg/mL final. Potency, µM (highest dose often 46.1 µM), for inactives: top-dose activity, negative = inhibition, actives largely listed as inhibitors; also: % is scaled to controls: 0 for no effect and ±100 for the full control effect; nearly all actives have a fitted effect of over 65% in size
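Inhibition of TGF-beta-driven CAGA-GFP reporter expression in HEPG2 cells is measured by cellular GFP fluorescence after 18 h stimulation with 500 pg/mL recombinant TGF-beta in 1% FBS medium at 37 degrees C.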
An asterisk follows results filed as active. Only some compounds are listed: those with a hit (about 6.6% of all), similar ones and a draw of the others. Calls follow the shape of the dose curve; as a rule, active = well fitted curve in the direction sought with a large enough effect; inconclusive = small, poorly fitted or top-dose-only effect, or another doubt; inactive = no such curve, though single readings can be large; an effect the other way counts as inactive or inconclusive. Potency is read from the fitted curve at half-maximal effect.

`COc1ccc(CNC(=O)c2ccc3nc(-c4ccc(F)cc4)c(-c4ccc(F)cc4)nc3c2)cc1` gave KB-3-1 tox inconclusive, HepG2 tox 0.2%, KB-V1 cytotox inactive and TGFb SMAD3 inh -5.5%.
Screening O=C(Nc1ccc(F)cc1)C(c1cc2ccccc2o1)N1CCN(CC(=O)N2CCCC2)CC1 (configuration not stated) returned KB-3-1 tox inactive, KB-V1 cytotox inactive, HT1080-NT tox 2.1% and HT1080 IDH1KD tx 9.5%.
Screening Cc1cccc(C(=O)Nc2ccc(C(=O)N/N=C/c3ccc4c(c3)OCO4)cc2)c1 returned KB-3-1 tox inconclusive, HepG2 tox -36.4%, KB-V1 cytotox inconclusive, HT1080-NT tox inconclusive, HT1080 IDH1KD tx -24.9% and TGFb SMAD3 inh -13.1%.
COc1ccc(NC(=O)C(=O)NCC2CCCN2S(=O)(=O)c2ccc(C)cc2)cc1 (configuration not stated) was read as KB-3-1 tox 0.146µM*, HepG2 tox -11.8%, KB-V1 cytotox 0.231µM*, HT1080-NT tox 0.206µM*, HT1080 IDH1KD tx 0.0517µM* and TGFb SMAD3 inh inconclusive.
CN(Cc1c(F)cccc1Cl)C(=O)c1cccc(S(=O)(=O)NCc2ccccc2)c1 was read as KB-3-1 tox inactive, HepG2 tox -20.0%, KB-V1 cytotox inactive, HT1080-NT tox 7.4%, HT1080 IDH1KD tx 2.5% and TGFb SMAD3 inh -2.1%.
Screening CCOC(=S)SCC(=O)Nc1nc(-c2ccc(Br)cc2)cs1 returned KB-3-1 tox 5.17µM*, HepG2 tox -42.9%, KB-V1 cytotox 5.8µM*, HT1080-NT tox 7.31µM*, HT1080 IDH1KD tx 6.51µM* and TGFb SMAD3 inh inconclusive.
For CCCNc1nc(Nc2ccc(C)cc2)nc(N2CCCC2)n1 the results were KB-3-1 tox inconclusive, HepG2 tox -30.2%, KB-V1 cytotox 4.11µM*, HT1080-NT tox -16.8%, HT1080 IDH1KD tx -6.1% and TGFb SMAD3 inh 0.0%.
Screening Cc1cccc(NS(=O)(=O)c2ccc3[nH]c4c(c3c2)CCCCCC4)c1 returned HepG2 tox 20µM* and TGFb SMAD3 inh 10µM*.
`COc1ccc(Nc2nc3ccccc3n3cnnc23)cc1` gave KB-3-1 tox inactive, HepG2 tox 14.8%, KB-V1 cytotox 13µM*, HT1080-NT tox inconclusive, HT1080 IDH1KD tx inconclusive and TGFb SMAD3 inh inconclusive.
`Cn1c(C(=O)NCc2cccc(Cl)c2)cc2oc3ccccc3c21` gave KB-3-1 tox inactive, HepG2 tox 0.6%, KB-V1 cytotox inactive and TGFb SMAD3 inh -2.5%.
For O=C(/C=C/c1ccc(Cl)cc1)Nc1cccc([S+](=O)([O-])Nc2ccccc2F)c1 the results were KB-3-1 tox inactive and KB-V1 cytotox inactive.
CN1CCN(Cc2nc3ccccc3c(=O)n2Cc2nc(-c3ccccc3F)cs2)CC1 was read as KB-3-1 tox inactive, HepG2 tox -36.4%, KB-V1 cytotox inconclusive, HT1080-NT tox -12.9%, HT1080 IDH1KD tx -23.9% and TGFb SMAD3 inh -23.9%.
`CSc1nc(C)cc(Nc2c(C)cc(C)cc2C)n1` gave KB-3-1 tox inactive, HepG2 tox 2.9%, KB-V1 cytotox inactive and TGFb SMAD3 inh inconclusive.
For O=c1cc(CNc2cc(C(F)(F)F)cc(C(F)(F)F)c2)nc2sccn12 the results were KB-3-1 tox 23.1µM*, HepG2 tox -17.2%, KB-V1 cytotox 25.9µM*, HT1080-NT tox inconclusive, HT1080 IDH1KD tx inconclusive and TGFb SMAD3 inh inconclusive.
COc1ccc(N2CCN(C(=O)Cc3noc4ccc(C)cc34)CC2)cc1 was read as KB-3-1 tox inactive, HepG2 tox -9.2%, KB-V1 cytotox inactive and TGFb SMAD3 inh -6.9%.
`FC(F)(F)c1cnc(NNC(=S)Nc2ccc(Cl)cc2)c(Cl)c1` gave KB-3-1 tox inconclusive, HepG2 tox -61.6%, KB-V1 cytotox inactive, HT1080-NT tox inconclusive, HT1080 IDH1KD tx inconclusive and TGFb SMAD3 inh 2.82µM*.
`COc1ccc(/C=N/NC(=O)c2cccnc2)cc1COc1ccc([N+](=O)[O-])cc1` gave KB-3-1 tox inconclusive, HepG2 tox 18.6%, KB-V1 cytotox inconclusive, HT1080-NT tox inconclusive, HT1080 IDH1KD tx 6.51µM* and TGFb SMAD3 inh 6.5%.
`COc1ccc(-n2nnnc2C2CCN(S(=O)(=O)c3ccc(C)cc3)CC2)cc1` gave HepG2 tox -5.2% and TGFb SMAD3 inh -13.2%.
C/C(=N\NC(N)=S)c1ccc2c(c1)OCCO2 was read as KB-3-1 tox inconclusive, HepG2 tox -6.8%, KB-V1 cytotox inconclusive, HT1080-NT tox 1.9%, HT1080 IDH1KD tx 2.8% and TGFb SMAD3 inh 6.7%.
Screening COc1ccc2nc(N3C(=O)CNC3=S)sc2c1 returned KB-3-1 tox inconclusive, HepG2 tox -61.4%, KB-V1 cytotox 5.8µM*, HT1080-NT tox -0.5%, HT1080 IDH1KD tx -0.4% and TGFb SMAD3 inh inconclusive.
`COc1cccc(-c2noc(C3CCCN(S(=O)(=O)c4cccc(Cl)c4C)C3)n2)c1` (configuration not stated) gave KB-3-1 tox inactive, HepG2 tox -2.3%, KB-V1 cytotox 14.6µM*, HT1080-NT tox 1.0%, HT1080 IDH1KD tx -11.0% and TGFb SMAD3 inh -5.0%.
Cc1c(Nc2ccc3nonc3c2[N+](=O)[O-])c(=O)n(-c2ccccc2)n1C was read as KB-3-1 tox inactive, HepG2 tox -4.5%, KB-V1 cytotox inactive, HT1080-NT tox -17.6%, HT1080 IDH1KD tx -12.0% and TGFb SMAD3 inh 7.5%.
Screening O=C(Nc1ccc(F)c(Cl)c1)C1Cc2c(-c3ccc4c(c3)OCO4)ccnc2O1 (configuration not stated) returned KB-3-1 tox inactive, HepG2 tox -16.5%, KB-V1 cytotox inactive, HT1080-NT tox 16.4µM*, HT1080 IDH1KD tx 25.9µM* and TGFb SMAD3 inh inconclusive.
Screening COc1ccc2c(Sc3ccccc3)c(C(=O)NCCc3ccc(Cl)cc3)[nH]c2c1 returned KB-3-1 tox inactive, HepG2 tox -0.8%, KB-V1 cytotox inactive and TGFb SMAD3 inh -8.9%.
